Experimental data: PubChem BioAssay AID1159580 (chemical genetic matrix, 2015)
About 2,000 (36%) of roughly 5,500 compounds were called active. Another 18% or so got no clear call; they are omitted. No stated cut-off is given here; in the data, active means normalized growth mostly below about 0.91 (no sharp cut-off); inconclusive means no clear call, values can overlap the other calls; inactive means mostly above about 0.92. The list shows a part of the results.

Experiment: chemical genetic growth profiling, strain panel (AID 1159580);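 further: tested at 20 µM; growth read once vehicle control cultures reached saturation at 30 °C; 1 = growth at the plate median or of vehicle wells; lower values mean less growth of the strain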
Settings: growth OD

Measured: normalized growth

CCC(=O)Nc1ccc(Cl)c(Cl)c1
inactive: S. cerevisiae deletion strains, locus YJR043C, strain POL32, active compounds read low 0.931 | S. cerevisiae deletion strains, locus YJR075W, strain HOC1, active compounds read low 0.965 | S. cerevisiae deletion strains, locus YKL009W, strain mrt4, active compounds read low 0.976 | S. cerevisiae deletion strains, locus YKL068W, active compounds read low 0.999 | S. cerevisiae deletion strains, locus YKL085W, strain MDH1 (second series), active compounds read low 0.999 | S. cerevisiae deletion strains, locus YKL085W, strain MDH1, active compounds read low 0.999 | S. cerevisiae deletion strains, locus YKL160W, strain elf1, active compounds read low 0.984 | S. cerevisiae deletion strains, locus YKL190W, strain CNB1, active compounds read low 1 | S. cerevisiae deletion strains, locus YKR001C, strain vps1, active compounds read low 0.973 | S. cerevisiae deletion strains, locus YKR026C, strain gcn3, active compounds read low 1 | S. cerevisiae deletion strains, locus YKR091W, strain srl3, active compounds read low 0.982 | S. cerevisiae deletion strains, locus YLL001W, strain dnm1, active compounds read low 0.99 | S. cerevisiae deletion strains, locus YLL026W, active compounds read low 0.989 | S. cerevisiae deletion strains, locus YLL041C, strain sdh2, active compounds read low 0.996 | S. cerevisiae deletion strains, locus YLR027C, strain aat2, active compounds read low 1 | S. cerevisiae deletion strains, locus YLR039C, strain RIC1, active compounds read low 1.02 | S. cerevisiae deletion strains, locus YLR058C, strain SHM2, active compounds read low 1 | S. cerevisiae deletion strains, locus YLR102C, strain apc9, active compounds read low 1 | S. cerevisiae deletion strains, locus YLR221C, strain rsa3, active compounds read low 0.986 | S. cerevisiae deletion strains, locus YLR258W, strain gsy2, active compounds read low 0.996 | S. cerevisiae deletion strains, locus YLR262C, strain YPT6 (second series), active compounds read low 1 | S. cerevisiae deletion strains, locus YLR262C, strain YPT6, active compounds read low 0.978 | S. cerevisiae deletion strains, locus YLR268W, strain sec22, active compounds read low 0.982 | S. cerevisiae deletion strains, locus YLR320W, strain mms22, active compounds read low 0.969 | S. cerevisiae deletion strains, locus YLR330W, strain CHS5, active compounds read low 0.995 | S. cerevisiae deletion strains, locus YLR342W, strain FKS1 (second series), active compounds read low 0.981 | S. cerevisiae deletion strains, locus YLR342W, strain FKS1, active compounds read low 0.973 | S. cerevisiae deletion strains, locus YLR357W, strain rsc2, active compounds read low 0.952 | S. cerevisiae deletion strains, locus YLR370C, strain arc18, active compounds read low 0.985 | S. cerevisiae deletion strains, locus YLR371W, strain rom2, active compounds read low 1.01 | S. cerevisiae deletion strains, locus YLR384C, strain iki3, active compounds read low 1.01 | S. cerevisiae deletion strains, locus YLR418C, strain cdc73, active compounds read low 0.866 | S. cerevisiae deletion strains, locus YML016C, strain PPZ1, active compounds read low 0.997 | S. cerevisiae deletion strains, locus YML032C, strain rad52, active compounds read low 1 | S. cerevisiae deletion strains, locus YML120C, strain ndi1, active compounds read low 1 | S. cerevisiae deletion strains, locus YML124C, strain tub3, active compounds read low 1 | S. cerevisiae deletion strains, locus YMR058W, strain fet3, active compounds read low 0.993 | S. cerevisiae deletion strains, locus YMR078C, strain ctf18, active compounds read low 1 | S. cerevisiae deletion strains, locus YMR125W, strain sto1, active compounds read low 0.98 | S. cerevisiae deletion strains, locus YMR129W, active compounds read low 0.98 | S. cerevisiae deletion strains, locus YMR205C, strain PFK2, active compounds read low 0.958 | S. cerevisiae deletion strains, locus YMR223W, strain ubp8, active compounds read low 1 | S. cerevisiae deletion strains, locus YMR231W, strain pep5, active compounds read low 0.997 | S. cerevisiae deletion strains, locus YMR263W, strain SAP30, active compounds read low 0.986 | S. cerevisiae deletion strains, locus YMR307W, strain GAS1, active compounds read low 0.843 | S. cerevisiae deletion strains, locus YNL067W, strain RPL9B, active compounds read low 0.965 | S. cerevisiae deletion strains, locus YNL071W, strain lat1, active compounds read low 0.987 | S. cerevisiae deletion strains, locus YNL128W, strain TEP1, active compounds read low 0.988 | S. cerevisiae deletion strains, locus YNL153C, strain GIM3, active compounds read low 0.988 | S. cerevisiae deletion strains, locus YNL209W, strain ssb2, active compounds read low 0.988 | S. cerevisiae deletion strains, locus YNL233W, strain BNI4, active compounds read low 0.976 | S. cerevisiae deletion strains, locus YNL248C, strain rpa49, active compounds read low 0.991 | S. cerevisiae deletion strains, locus YNL250W, strain rad50, active compounds read low 1.01 | S. cerevisiae deletion strains, locus YNL271C, strain bni1, active compounds read low 1.01 | S. cerevisiae deletion strains, locus YNL298W, strain CLA4, active compounds read low 0.995 | S. cerevisiae deletion strains, locus YNL307C, strain MCK1, active compounds read low 0.992 | S. cerevisiae deletion strains, locus YNL322C, strain KRE1 (second series), active compounds read low 0.987 | S. cerevisiae deletion strains, locus YNL322C, strain KRE1, active compounds read low 0.995 | S. cerevisiae deletion strains, locus YNR049C, strain mso1, active compounds read low 0.994 | S. cerevisiae deletion strains, locus YNR052C, strain pop2, active compounds read low 1.02 | S. cerevisiae deletion strains, locus YOL006C, strain TOP1, active compounds read low 0.885 | S. cerevisiae deletion strains, locus YOL012C, strain htz1 0.818 | S. cerevisiae deletion strains, locus YOL147C, strain pex11, active compounds read low 0.999 | S. cerevisiae deletion strains, locus YOR001W, strain rrp6, active compounds read low 0.994 | S. cerevisiae deletion strains, locus YOR061W, strain CKA2, active compounds read low 0.997 | S. cerevisiae deletion strains, locus YOR069W, strain VPS5, active compounds read low 1.01 | S. cerevisiae deletion strains, locus YOR070C, strain gyp1, active compounds read low 0.998 | S. cerevisiae deletion strains, locus YOR080W, strain dia2, active compounds read low 0.956 | S. cerevisiae deletion strains, locus YOR083W, strain WHI5, active compounds read low 0.994 | S. cerevisiae deletion strains, locus YOR106W, strain vam3, active compounds read low 0.988 | S. cerevisiae deletion strains, locus YOR136W, strain idh2, active compounds read low 0.998 | S. cerevisiae deletion strains, locus YOR144C, strain elg1, active compounds read low 0.995 | S. cerevisiae deletion strains, locus YOR184W, strain ser1, active compounds read low 0.977 | S. cerevisiae deletion strains, locus YOR265W, strain rbl2, active compounds read low 0.995 | S. cerevisiae deletion strains, locus YOR270C, strain vph1, active compounds read low 0.992 | S. cerevisiae deletion strains, locus YOR290C, strain snf2, active compounds read low 0.988 | S. cerevisiae deletion strains, locus YOR316C, strain cot1, active compounds read low 1.01 | S. cerevisiae deletion strains, locus YPL051W, strain arl3, active compounds read low 0.994 | S. cerevisiae deletion strains, locus YPL055C, strain LGE1, active compounds read low 0.904 | S. cerevisiae deletion strains, locus YPL078C, strain atp4, active compounds read low 0.988 | S. cerevisiae deletion strains, locus YPL106C, strain sse1, active compounds read low 0.952 | S. cerevisiae deletion strains, locus YPL240C, strain hsp82, active compounds read low 0.968 | S. cerevisiae deletion strains, locus YPL241C, strain CIN2, active compounds read low 0.993 | S. cerevisiae deletion strains, locus YPR119W, strain clb2, active compounds read low 1 | S. cerevisiae deletion strains, locus YPR141C, strain kar3, active compounds read low 1.01 | S. cerevisiae deletion strains, locus YPR163C, strain tif3, active compounds read low 0.997 | S. cerevisiae deletion strains, locus YPR167C, strain met16, active compounds read low 1 | S. cerevisiae deletion strains, strain wtn01, active compounds read low 1 | S. cerevisiae strains, strain wild type, active compounds read low 0.994
